The inhibition is the relative decrease from the control value, in per cent.

For assay [1], the target named is Sphingosine kinase 1 (Homo sapiens) (UniProt Q9NYA1). The note with it: at 1 µM.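 Also: mean SPHK1 inhibition value reported from the GSK PKIS kinase panel screen.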
Assay [2] addresses T1, Sphingosine kinase 2 (Homo sapiens) (UniProt Q9NRA0).
T1 sequence (whole entry): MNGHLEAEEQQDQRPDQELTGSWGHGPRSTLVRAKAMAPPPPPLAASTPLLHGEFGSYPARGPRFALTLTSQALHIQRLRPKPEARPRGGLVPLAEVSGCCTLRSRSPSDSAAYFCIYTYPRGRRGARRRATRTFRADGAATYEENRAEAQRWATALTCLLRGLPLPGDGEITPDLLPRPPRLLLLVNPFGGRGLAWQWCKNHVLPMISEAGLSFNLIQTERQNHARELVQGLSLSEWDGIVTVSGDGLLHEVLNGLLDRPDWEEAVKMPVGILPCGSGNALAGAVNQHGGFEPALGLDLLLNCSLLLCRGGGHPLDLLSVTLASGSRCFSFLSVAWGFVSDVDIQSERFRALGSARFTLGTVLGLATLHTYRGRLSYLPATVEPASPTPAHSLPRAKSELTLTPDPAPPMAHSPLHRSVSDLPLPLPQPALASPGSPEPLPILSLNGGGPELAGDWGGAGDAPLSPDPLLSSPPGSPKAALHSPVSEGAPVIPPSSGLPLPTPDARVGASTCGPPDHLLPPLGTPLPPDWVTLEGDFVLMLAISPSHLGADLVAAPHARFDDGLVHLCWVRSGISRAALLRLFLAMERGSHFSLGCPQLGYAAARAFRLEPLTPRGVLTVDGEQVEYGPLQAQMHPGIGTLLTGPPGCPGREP
The note with it: at 0.1 µM.

The target of assay [3] is T1, Sphingosine kinase 2 (Homo sapiens). The note with it: at 1 µM.
In assay [4] the target is Casein kinase II subunit alpha (Homo sapiens) (UniProt P68400). Conditions: at 0.1 µM.
For assay [5] the target is unchanged. Conditions: at 1 µM.
The target of assay [6] is T2, Inhibitor of nuclear factor kappa-B kinase subunit alpha (Homo sapiens) (UniProt O15111).
T2 sequence (whole entry): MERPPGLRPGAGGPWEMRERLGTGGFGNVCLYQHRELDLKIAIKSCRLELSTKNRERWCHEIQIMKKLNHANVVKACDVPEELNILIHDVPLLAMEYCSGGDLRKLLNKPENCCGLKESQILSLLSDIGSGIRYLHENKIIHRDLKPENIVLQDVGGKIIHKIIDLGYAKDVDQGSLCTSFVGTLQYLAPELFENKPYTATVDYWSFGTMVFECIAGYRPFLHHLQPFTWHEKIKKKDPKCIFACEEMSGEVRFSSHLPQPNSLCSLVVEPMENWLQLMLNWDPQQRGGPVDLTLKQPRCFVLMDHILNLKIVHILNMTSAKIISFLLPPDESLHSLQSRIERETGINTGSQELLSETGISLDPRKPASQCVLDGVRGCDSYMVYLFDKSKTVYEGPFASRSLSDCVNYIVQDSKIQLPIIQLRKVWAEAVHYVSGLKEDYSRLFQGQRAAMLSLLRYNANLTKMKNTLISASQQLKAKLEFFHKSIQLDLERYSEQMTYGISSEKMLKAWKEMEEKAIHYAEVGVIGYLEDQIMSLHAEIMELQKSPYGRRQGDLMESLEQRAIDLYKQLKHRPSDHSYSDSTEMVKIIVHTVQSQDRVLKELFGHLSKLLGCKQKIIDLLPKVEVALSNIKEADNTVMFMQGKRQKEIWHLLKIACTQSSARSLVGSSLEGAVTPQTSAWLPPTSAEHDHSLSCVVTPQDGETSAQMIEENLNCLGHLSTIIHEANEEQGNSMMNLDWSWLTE
The note with it: at 0.1 µM.

For assay [7], the target named is T2, Inhibitor of nuclear factor kappa-B kinase subunit alpha (Homo sapiens). The note with it: at 1 µM.
Assay [8] concerns the target T3, Inhibitor of nuclear factor kappa-B kinase subunit beta (Homo sapiens) (UniProt O14920).
T3 sequence (whole entry): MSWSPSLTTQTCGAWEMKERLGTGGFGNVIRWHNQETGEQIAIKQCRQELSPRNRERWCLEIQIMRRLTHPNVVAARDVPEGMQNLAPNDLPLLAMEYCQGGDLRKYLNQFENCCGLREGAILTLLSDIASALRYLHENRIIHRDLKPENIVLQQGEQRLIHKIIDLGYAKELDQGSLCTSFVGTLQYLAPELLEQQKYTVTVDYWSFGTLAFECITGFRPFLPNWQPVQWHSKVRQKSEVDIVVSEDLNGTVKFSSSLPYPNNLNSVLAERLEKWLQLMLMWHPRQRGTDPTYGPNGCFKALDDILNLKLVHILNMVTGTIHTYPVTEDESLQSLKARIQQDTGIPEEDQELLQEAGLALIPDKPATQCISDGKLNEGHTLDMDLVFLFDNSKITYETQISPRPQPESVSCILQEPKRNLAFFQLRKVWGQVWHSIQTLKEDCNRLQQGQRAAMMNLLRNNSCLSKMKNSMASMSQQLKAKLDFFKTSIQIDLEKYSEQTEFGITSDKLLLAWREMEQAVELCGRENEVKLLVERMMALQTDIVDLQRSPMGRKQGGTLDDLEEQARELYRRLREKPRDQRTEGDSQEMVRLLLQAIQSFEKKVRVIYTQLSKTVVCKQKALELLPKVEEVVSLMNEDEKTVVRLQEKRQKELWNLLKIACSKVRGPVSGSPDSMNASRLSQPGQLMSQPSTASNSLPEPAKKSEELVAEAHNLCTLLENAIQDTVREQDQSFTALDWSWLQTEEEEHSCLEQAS
The note with it: at 0.1 µM.

For assay [9], the target named is T3, Inhibitor of nuclear factor kappa-B kinase subunit beta (Homo sapiens). The note with it: at 1 µM.
Assay [10] concerns the target T4, Inhibitor of nuclear factor kappa-B kinase subunit epsilon (Homo sapiens) (UniProt Q14164).
T4 sequence (whole entry): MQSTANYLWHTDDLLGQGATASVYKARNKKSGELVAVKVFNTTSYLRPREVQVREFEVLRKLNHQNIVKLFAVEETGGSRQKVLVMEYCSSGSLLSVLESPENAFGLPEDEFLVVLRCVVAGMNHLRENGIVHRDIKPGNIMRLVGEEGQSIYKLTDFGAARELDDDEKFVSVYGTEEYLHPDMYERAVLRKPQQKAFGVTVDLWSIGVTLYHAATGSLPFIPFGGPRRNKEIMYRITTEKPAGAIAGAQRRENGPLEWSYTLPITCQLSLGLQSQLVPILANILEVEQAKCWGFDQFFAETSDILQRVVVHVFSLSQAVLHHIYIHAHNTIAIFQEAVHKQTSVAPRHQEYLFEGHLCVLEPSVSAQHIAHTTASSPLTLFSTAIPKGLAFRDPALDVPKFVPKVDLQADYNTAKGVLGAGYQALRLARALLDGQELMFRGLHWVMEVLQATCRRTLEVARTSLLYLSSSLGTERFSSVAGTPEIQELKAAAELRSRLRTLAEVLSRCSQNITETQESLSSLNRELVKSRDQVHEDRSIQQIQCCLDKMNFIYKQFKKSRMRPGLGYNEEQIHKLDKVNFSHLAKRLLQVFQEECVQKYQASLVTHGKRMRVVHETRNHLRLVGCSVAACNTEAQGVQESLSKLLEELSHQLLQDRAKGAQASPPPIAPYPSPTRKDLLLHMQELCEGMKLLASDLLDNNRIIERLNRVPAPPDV
The note with it: at 0.1 µM.

Assay [11] deals with T4, Inhibitor of nuclear factor kappa-B kinase subunit epsilon (Homo sapiens). Conditions: at 1 µM.
Assay [12] concerns the target T5, Serine/threonine-protein kinase Nek1 (Homo sapiens) (UniProt Q96PY6).
T5 sequence (whole entry): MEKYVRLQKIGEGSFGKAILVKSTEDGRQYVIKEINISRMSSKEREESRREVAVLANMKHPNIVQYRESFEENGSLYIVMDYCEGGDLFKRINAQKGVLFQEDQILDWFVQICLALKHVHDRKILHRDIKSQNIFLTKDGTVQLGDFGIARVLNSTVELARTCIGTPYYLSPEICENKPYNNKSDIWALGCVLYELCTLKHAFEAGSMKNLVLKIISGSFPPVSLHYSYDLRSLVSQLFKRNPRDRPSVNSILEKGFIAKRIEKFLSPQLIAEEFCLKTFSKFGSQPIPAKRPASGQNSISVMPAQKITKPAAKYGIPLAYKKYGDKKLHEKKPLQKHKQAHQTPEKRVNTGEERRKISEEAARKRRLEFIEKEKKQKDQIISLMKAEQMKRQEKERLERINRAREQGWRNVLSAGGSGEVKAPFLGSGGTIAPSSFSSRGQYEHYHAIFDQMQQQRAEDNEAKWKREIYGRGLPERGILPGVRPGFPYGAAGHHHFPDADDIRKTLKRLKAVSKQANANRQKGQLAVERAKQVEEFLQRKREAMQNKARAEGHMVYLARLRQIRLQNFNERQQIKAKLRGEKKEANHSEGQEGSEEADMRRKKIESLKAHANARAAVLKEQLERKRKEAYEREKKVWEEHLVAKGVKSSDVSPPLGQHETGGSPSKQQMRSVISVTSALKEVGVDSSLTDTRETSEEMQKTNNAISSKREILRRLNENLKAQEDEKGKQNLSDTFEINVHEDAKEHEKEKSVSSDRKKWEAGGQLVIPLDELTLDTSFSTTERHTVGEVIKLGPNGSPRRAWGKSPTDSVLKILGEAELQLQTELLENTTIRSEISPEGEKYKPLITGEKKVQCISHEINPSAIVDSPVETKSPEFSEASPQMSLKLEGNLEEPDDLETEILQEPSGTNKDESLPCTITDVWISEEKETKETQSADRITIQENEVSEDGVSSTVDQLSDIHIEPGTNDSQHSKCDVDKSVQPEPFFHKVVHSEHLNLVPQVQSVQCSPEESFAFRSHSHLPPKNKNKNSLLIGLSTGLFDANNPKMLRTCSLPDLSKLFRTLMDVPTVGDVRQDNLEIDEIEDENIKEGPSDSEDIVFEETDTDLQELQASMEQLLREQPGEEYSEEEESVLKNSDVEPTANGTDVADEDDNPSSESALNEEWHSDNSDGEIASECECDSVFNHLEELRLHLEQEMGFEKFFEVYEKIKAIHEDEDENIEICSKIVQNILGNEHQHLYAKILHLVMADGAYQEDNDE
The note with it: at 0.1 µM.

In assay [13] the target is T5, Serine/threonine-protein kinase Nek1 (Homo sapiens). The note with it: at 1 µM.
The target of assay [14] is T6, Serine/threonine-protein kinase Nek2 (Homo sapiens) (UniProt P51955).
T6 sequence (whole entry): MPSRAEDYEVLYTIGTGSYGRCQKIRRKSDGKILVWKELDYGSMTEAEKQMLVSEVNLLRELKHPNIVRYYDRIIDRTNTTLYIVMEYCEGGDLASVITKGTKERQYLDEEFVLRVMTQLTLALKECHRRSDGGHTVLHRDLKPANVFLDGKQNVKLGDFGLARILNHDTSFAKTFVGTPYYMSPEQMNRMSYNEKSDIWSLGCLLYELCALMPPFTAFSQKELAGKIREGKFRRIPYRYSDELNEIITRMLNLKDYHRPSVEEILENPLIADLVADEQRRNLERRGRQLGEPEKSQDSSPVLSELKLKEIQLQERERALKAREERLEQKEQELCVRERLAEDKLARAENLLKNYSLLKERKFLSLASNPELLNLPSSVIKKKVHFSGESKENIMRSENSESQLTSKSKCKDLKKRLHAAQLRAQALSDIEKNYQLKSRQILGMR
The note with it: at 0.1 µM.

Assay [15] addresses T6, Serine/threonine-protein kinase Nek2 (Homo sapiens). Conditions: at 1 µM.
Assay [16] concerns the target Serine/threonine-protein kinase Nek6 (Homo sapiens) (UniProt Q9HC98). The note with it: at 0.1 µM.
The target is the same in assay [17]. The note with it: at 1 µM.
For assay [18], the target named is Serine/threonine-protein kinase Nek7 (Homo sapiens) (UniProt Q8TDX7). Conditions: at 0.1 µM.
The target is the same in assay [19]. Conditions: at 1 µM.
Assay [20] has as its target T7, Serine/threonine-protein kinase Nek9 (Homo sapiens) (UniProt Q8TD19).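 Also: reported value is the mean percent inhibition of NEK9.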
T7 sequence (whole entry): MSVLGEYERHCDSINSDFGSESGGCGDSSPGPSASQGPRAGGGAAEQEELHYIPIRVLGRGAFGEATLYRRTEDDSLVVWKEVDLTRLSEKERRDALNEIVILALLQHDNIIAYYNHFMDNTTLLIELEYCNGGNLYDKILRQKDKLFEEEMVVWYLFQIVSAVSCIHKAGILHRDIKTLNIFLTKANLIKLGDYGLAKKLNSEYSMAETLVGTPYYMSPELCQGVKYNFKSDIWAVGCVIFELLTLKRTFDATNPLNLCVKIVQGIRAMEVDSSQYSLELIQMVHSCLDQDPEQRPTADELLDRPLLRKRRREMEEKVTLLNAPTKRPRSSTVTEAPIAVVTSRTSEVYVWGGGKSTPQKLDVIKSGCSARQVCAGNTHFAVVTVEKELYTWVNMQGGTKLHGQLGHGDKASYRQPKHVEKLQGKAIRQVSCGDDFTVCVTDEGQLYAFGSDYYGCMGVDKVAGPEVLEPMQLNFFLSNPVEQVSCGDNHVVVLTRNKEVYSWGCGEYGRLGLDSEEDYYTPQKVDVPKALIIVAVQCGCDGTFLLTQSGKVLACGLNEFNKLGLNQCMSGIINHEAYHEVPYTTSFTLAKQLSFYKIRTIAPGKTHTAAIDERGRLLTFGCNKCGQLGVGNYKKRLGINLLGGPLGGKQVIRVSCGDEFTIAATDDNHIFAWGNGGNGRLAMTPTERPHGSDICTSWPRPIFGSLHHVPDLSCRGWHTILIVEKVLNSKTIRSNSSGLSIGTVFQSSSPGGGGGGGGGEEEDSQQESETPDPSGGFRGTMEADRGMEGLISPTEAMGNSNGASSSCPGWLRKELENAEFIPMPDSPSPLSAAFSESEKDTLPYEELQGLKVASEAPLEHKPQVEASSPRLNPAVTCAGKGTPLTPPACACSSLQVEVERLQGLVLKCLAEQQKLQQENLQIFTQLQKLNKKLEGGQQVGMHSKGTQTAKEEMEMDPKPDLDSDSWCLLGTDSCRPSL
Conditions: at 0.1 µM.

Molecules are shown by their SMILES.

Sequence of Serine/threonine-protein kinase Nek6 (Homo sapiens) (Q9HC98 whole entry): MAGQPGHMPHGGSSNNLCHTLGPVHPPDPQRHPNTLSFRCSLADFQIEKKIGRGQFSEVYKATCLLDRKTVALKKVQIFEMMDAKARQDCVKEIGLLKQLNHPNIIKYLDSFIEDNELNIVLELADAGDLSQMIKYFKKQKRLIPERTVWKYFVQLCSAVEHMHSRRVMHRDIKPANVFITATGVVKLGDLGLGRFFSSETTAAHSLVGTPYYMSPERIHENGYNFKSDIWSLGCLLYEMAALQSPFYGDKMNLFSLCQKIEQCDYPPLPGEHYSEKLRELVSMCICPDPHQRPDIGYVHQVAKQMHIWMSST
Sequence of Serine/threonine-protein kinase Nek7 (Homo sapiens) (Q8TDX7 whole entry, looked up): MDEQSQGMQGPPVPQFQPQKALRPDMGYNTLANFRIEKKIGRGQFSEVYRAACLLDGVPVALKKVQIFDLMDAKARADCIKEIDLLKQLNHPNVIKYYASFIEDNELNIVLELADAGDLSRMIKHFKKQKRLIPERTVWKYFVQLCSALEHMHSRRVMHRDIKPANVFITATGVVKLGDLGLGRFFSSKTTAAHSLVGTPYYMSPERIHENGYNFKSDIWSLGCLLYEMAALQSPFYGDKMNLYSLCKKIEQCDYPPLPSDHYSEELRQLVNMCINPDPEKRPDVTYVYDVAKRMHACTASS
Sequence of Casein kinase II subunit alpha (Homo sapiens) (P68400 whole entry, looked up): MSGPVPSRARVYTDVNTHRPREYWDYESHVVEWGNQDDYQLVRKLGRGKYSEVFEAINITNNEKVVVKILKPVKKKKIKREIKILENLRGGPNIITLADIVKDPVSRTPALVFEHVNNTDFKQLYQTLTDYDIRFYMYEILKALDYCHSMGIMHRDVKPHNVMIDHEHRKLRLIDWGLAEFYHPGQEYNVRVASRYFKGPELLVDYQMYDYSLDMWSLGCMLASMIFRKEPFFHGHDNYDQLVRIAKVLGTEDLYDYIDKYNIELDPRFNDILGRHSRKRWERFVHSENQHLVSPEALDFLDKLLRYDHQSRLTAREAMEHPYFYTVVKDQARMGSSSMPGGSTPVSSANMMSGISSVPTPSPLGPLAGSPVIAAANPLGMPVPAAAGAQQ
Sequence of Sphingosine kinase 1 (Homo sapiens) (Q9NYA1 whole entry): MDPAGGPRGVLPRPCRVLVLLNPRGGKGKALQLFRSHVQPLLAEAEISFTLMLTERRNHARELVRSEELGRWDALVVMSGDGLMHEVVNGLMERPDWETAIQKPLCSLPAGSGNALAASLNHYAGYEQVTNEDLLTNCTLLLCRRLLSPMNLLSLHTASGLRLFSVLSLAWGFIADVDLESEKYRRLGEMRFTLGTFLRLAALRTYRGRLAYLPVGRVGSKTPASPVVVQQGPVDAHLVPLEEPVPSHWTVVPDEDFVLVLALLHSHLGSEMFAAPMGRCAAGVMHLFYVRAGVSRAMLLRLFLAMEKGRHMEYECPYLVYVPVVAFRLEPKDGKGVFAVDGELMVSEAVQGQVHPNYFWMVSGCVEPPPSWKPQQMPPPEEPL

For the compound `CC(C)c1ccc(-c2cc(-c3c[nH]nc3-c3ccccn3)ccn2)cc1`, the inhibition is -1.66% in assay [1]; -0.31% in assay [2]; -1.09% in assay [3]; 0.16% in [4]; 0.83% in [5]; 7.45% in assay [6]. Further, the inhibition in assay [7] is -4.49%; in [8], 1.97%; in assay [9] it was -0.35%; in assay [10] it was 1.33%; in [11] it was 1.35%; in [12], 0.4%. Also, the inhibition in [13] was 0.95%; in assay [14], 1.77%; in assay [15] it was 1.63%; in [16], 1.08%; in assay [17], -0.92%; in assay [18], 2.44%. Also, the inhibition in assay [19] came to 0.94%; in assay [20], 3.68%.
